Records with an inconclusive call do not appear. A number with no mark means an inactive call. Calls of active or inactive are those of the source. Calls follow the shape of the dose curve; as a rule, active = well fitted inhibition curve with a large enough effect; inconclusive = small, poorly fitted or top-dose-only effect; inactive = flat fitted curve, though single readings scatter.

This assay concerns CP203. In words: qHTS profiling for inhibitors of Plasmodium falciparum proliferation (AID 504749).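 Also: 0% = DMSO vehicle and full inhibition = artemisinin control; nearly all actives have a fitted effect of over 60% in size.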 The settings on record: P. falciparum in erythrocytes, SYBR Green DNA, 72 h; series mostly up to 28.7 µM; activity, negative = inhibition: at the top concentration. From the text:
NIH National Institute of Allergy and Infectious Diseases [NIAID] NIH Chemical Genomics Center [NCGC] MLPCN Grant: None Assay Provider: Xinzhuan Su, NIAID NCGC Assay Overview: Plasmodium falciparum is a virulent malarial parasite that kills 1-2 million people worldwide each year. Transmitted by mosquitoes, the sporozoite form of the parasite enters the blood stream to infect hepatocytes, where they become merozoites that infect red blood cells (erythrocytes). Within erythrocytes, merozoites begin a […] cycle of growth and division, after which the parasite is released to infect new red blood cells. Gametocytes, which form within erythrocytes as well, circulate in the bloodstream and are ingested by the mosquito, thereby completing the life cycle. To profile malarial isolates for differential chemical responses and to identify inhibitors of malarial growth, an assay that measures P. falciparum growth and replication within erythrocytes was employed. This assay uses a DNA binding fluorescent dye (SYBR Green) to detect parasite DNA following cell lysis. Because mature erythrocytes lack DNA, only Plasmodium-derived DNA is detected.
NCGC Assay Protocol Summary: The SYBR Green viability assay was adapted from a method described previously (Plouffe et al., 2008). For screening 3 ul culture medium was dispensed into 1536 well black clear bottom plates (Aurora Biotechnologies) using a Multidrop Combi (Thermo Fisher Scientific Inc.), 23 nL compounds in DMSO were added by a pin tool (Kalypsys), and 5 ul of erythrocytes infected with P. falciparum (0.3% parasitemia, 2.5% hematocrit final concentration) were added. The plates were incubated at 37 C in a humidified incubator in 5% CO2 for 72 h, and 2 ul lysis buffer (20 mM Tris HCl, 10 mM EDTA, 0.16% saponin, 1.6% triton X, 10X SYBR Green I supplied as 10,000X […] by Invitrogen) was added to each well. The plates were mixed for 25 sec with gentle shaking and incubated overnight at room temperature in the dark. The following morning, fluorescence intensity at 485(14) nm excitation and 535(25) nm emission wavelengths was measured on an EnVision (Perkin Elmer) plate reader. Plate reads were normalized relative to the control inhibitor (0.29 uM artemisinin) and vehicle (DMSO) wells present on each plate and then corrected by an algorithm using vehicle-only control plates at the beginning and end of the compound plate stack.
For the compound `O=C1c2c(O)cccc2Cc2cccc(O)c21`, the “activity, negative = inhibition” value is -0.164%.
The same measure, in the same setting: then `[O-][n+]1cccc(CO)c1`, with 0.612%.
Still for that read-out and setting: as for `CCOC(CN1CCN(CC(C)C(=O)c2ccccc2)CC1)c1ccccc1` (stereo not given), the figure is -23.6%; as for `O=S(=O)(O)NC1CCCCC1`, -1.92%.
Regarding `Cc1cc(C(C#N)c2ccc(Cl)cc2)c(Cl)cc1NC(=O)c1cc(I)cc(I)c1O` (stereo not given), the “activity, negative = inhibition” value is -3.51%.
Still for that read-out and setting: as for `O=S(=O)(O)c1cc(I)c(O)c2ncccc12`, the figure is 2.28%; as for `O=C1NC(=O)[C@@]2(CCOc3ccc(F)cc32)N1`, 14.8%.
Same read-out and setting: as for `CCCCc1ncc(/C=C(\Cc2cccs2)C(=O)O)n1Cc1ccc(C(=O)O)cc1`, the figure is -1.45%.
On the same count and under the same terms, as for `O=C(O)c1ccccn1`, the figure is 9.26%.
Take `O=C(CCCN1CCN(c2ccccn2)CC1)c1ccc(F)cc1`: the “activity, negative = inhibition” value is -1.36%.
Same read-out and setting: as for `NS(=O)(=O)c1cc2c(cc1Cl)NC(CSCc1ccccc1)=NS2(=O)=O`, the figure is -0.442% [at 12.8 µM]; as for `O=Cc1ccccc1C=O`, -0.578%.
For `COc1ccc2c(c1)C(=O)N(CCc1ccc(S(=O)(=O)NC(=O)NC3CCCCC3)cc1)C(=O)C2(C)C`, the “activity, negative = inhibition” value was 1.48% [at 12.8 µM].
Still for that read-out and setting: as for `COc1ccc2[nH]c(S(=O)Cc3ncc(C)c(OC)c3C)nc2n1` (stereo not given), the figure is -18.5%.
Regarding `O=C(O)c1ccccc1O`, the “activity, negative = inhibition” value is 0.59%.
Still for that read-out and setting: then `CCC(=O)Nc1ccc(O)cc1`, with -0.995%; and `O=c1[nH]c(=O)c2[nH]c(=O)[nH]c2[nH]1`, with 0.518%; and `O=C(O)[C@@H]1CSCN1`, with 1.91%.
On the same count and under the same terms, as for `COc1cc(C)c(Cc2cnc(N)nc2N)cc1OC`, the figure is -13.2%; as for `COc1ccccc1O`, -1.49%.
On to `CCCCCCCCCCCCOS(=O)(=O)O`, for which the “activity, negative = inhibition” value is 4.61%.
On the same count and under the same terms, as for `Nc1ccc(S(=O)(=O)Nc2nccs2)cc1`, the figure is 0.388%; as for `O=C(O)CN1C(=O)c2cccc3cccc(c23)C1=O`, 0.101%; as for `C#CCN(C)Cc1ccccc1`, -2.86% [at 12.8 µM].
On the same count and under the same terms, as for `Oc1cccc(O)c1`, the figure is 2.87%.
The same measure, in the same setting: as for `CC[C@@]1(c2ccccc2)NC(=O)N(C)C1=O`, the figure is -0.458%; as for `CCOC(=O)[C@H](CCc1ccccc1)N[C@@H](C)C(=O)N1C(=O)N(C)C[C@H]1C(=O)O`, 2.64%.
As to `C[C@](N)(Cc1ccc(O)cc1)C(=O)O`, the “activity, negative = inhibition” value was 0.0003%.
As for `CC(=O)NC(Cc1ccccc1)C(=O)O` (stereo not given), the “activity, negative = inhibition” value was 3.82%.
Still for that read-out and setting: then `C=Cc1c(C)c2cc3[nH]c(cc4nc(cc5nc(cc1[nH]2)C(C)=C5CCC(=O)O)C(CCC(=O)O)=C4C)c(C)c3C=C`, with -8.75%; and `O=C1NS(=O)(=O)c2ccccc21`, with 1.62%; and `CCC(=O)c1ccc(O)cc1`, with 2.38%.
On the same count and under the same terms, then `CC1=C(/C=C/C(C)=C/C=C/C(C)=C/C(=O)O)C(C)(C)CCC1`, with -6.11%.
Turning to `CC(=O)Oc1ccc(C2(c3ccc(OC(C)=O)cc3)C(=O)Nc3ccccc32)cc1`, the Potency entry is “inactive”.
Consider `NCC(=O)CCC(=O)O`, for which the “activity, negative = inhibition” value was 1.27%.
Still for that read-out and setting: then `CC(=O)CCC(=O)O`, with 11.3%.
Still for that read-out and setting: then `CC(C)(C)C(=O)NCCCC(=O)O`, with 0.482%; and `CC(C)(C)NCC(O)COc1ccc(NC(=O)NC2CCCCC2)cc1` (stereo not given), with -7.7%.
`O=c1cc[nH]c(=S)[nH]1`: the “activity, negative = inhibition” value was 0.243%.
The same measure, in the same setting: as for `C[C@@H]1CN(c2c(F)c(F)c3c(=O)c(C(=O)O)cn(C4CC4)c3c2F)C[C@H](C)N1`, the figure is -1.76%.

For the origin of these results see PubChem BioAssay (NCATS).
